About 83,000 compounds went through this panel and 20% of them were active in at least one assay; those are over-represented in the sample as a whole.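 96-well plates, one dose, 48 hours. Percent growth reported; active if below 10.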 Values without a mark were called inactive. Active and inactive are the calls of the source.
Assays:
Experiment in all cases: NCI-60 one-dose screen, 48 h (100 = growth as untreated, 0 = no growth, -100 = all killed)
Conditions in all cases: 10 µM unless noted
NCI-H23 lung = system: NCI-H23 lung
NCI-H226 lung = system: NCI-H226 lung
NCI-H322M lung = system: NCI-H322M lung
HOP-62 NSCLC = system: HOP-62 NSCLC
NCI-H460 lung = system: NCI-H460 lung
HOP-92 NSCLC = system: HOP-92 NSCLC
NCI-H522 lung = system: NCI-H522 lung
786-0 renal = system: 786-0 renal
COLO 205 colon = system: COLO 205 colon
A549/ATCC NSCLC = system: A549/ATCC NSCLC

Structure (SMILES)	growth (NCI-H23 lung)	growth (NCI-H226 lung)	growth (NCI-H322M lung)	growth (HOP-62 NSCLC)	growth (NCI-H460 lung)	growth (HOP-92 NSCLC)	growth (NCI-H522 lung)	growth (786-0 renal)	growth (COLO 205 colon)	growth (A549/ATCC NSCLC) [%]
C[n+]1cc2c3c(ccc2c2ccc4cc5c(cc4c21)OCO5)OCO3	-67% (active)	-87.7% (active)	-93.8% (active)	-83.8% (active)	-54.7% (active)	-80.6% (active)	-74.2% (active)	-87.5% (active)	-84.5% (active)	
O=C(/C=C/c1ccco1)c1ccc(Nc2nc(Nc3ccc(F)cc3)nc(Nc3ccc(Cl)cc3)n2)cc1	59.5%	86%	48.3%	96.2%	61.7%	44.2%	76.8%	84.4%	35.9%	38.3
O=c1[nH]ccc2nc(N3CCC(O)CC3)nc(Nc3ccc(N4CCOCC4)cc3)c12	58.2%	45.7%	83.7%	97.2%	36.2%	2.14% (active)	75.1%	77.2%	-1.79% (active)	29.8
Cc1cc(NCc2cc(Nc3ccnc4cc(Cl)ccc34)ccc2F)nc(N2CCSCC2)n1	26.9%	84.6%	43.2%	-41.6% (active)	6.39% (active)	37.7%	-23.6% (active)	15.5%	-38.5% (active)	39
NC(=O)c1ccc[n+]([C@@H]2O[C@H](COP(=O)([O-])OP(=O)(O)OC[C@H]3O[C@@H](n4cnc5c(N)ncnc54)[C@H](O)[C@@H]3O)[C@@H](O)[C@H]2O)c1	103%	117%	113%	108%	104%	111%	105%	103%	113%	105
CCCCOc1nc2ccccc2cc1C1CNC(=O)c2ccccc2N1 (centres undefined)	23.8%	0.702% (active)	47.2%	23%	6.89% (active)	48.9%	-13.6% (active)	26.2%	9.84% (active)	19.9
COc1ccc2[nH]c(O)c(/C=c3/cc4c(c(-c5cc(OC)c(OC)c(OC)c5)n3)=Nc3ccccc3-4)c2c1	50.7%	67.1%	92.6%	86.2%	71.6%	39.8%	50.4%	67.1%	59.4%	72.5
CNS(=O)(=O)c1n[nH]nc1-c1cc(C(C)(C)C)c(O)c(C(C)(C)C)c1	105%	104%	102%	84.7%	109%	80.2%	80.2%	91.2%	103%	89.5
Cc1cc(C(=O)c2ccccc2)c(C)c2c1[nH]c1ccc(Cl)cc12	24.6%	50.6%	42%	34.3%	5.49% (active)	54.8%	20.8%	24.4%	-24.8% (active)	19.6
Cc1ccc(/C=C/c2c(C(=O)/C=C/c3ccc(Cl)cc3)c(C)nc3ccccc23)cc1	2.79% (active)	-30.4% (active)	51.7%	3.89% (active)	-73.9% (active)	0.669% (active)	5.16% (active)	-17.5% (active)	6.99% (active)	
N#Cc1c(-c2cccc(Cl)c2)cc(-c2cccc(F)c2)[nH]c1=O	96.3%	95.1%	90.8%	93.4%	95.9%	55.3%	85%	90.3%	109%	84.5
C[n+]1cc2cc(C(N)=O)[nH]c3c(=N)c(Cl)c(N)c1c23	56.6%	57.1%	80.5%	37.9%	23.8%	80%	35.2%	49.1%	44.1%	26.3
COc1ccc2cc(-c3cc(OC)c(OC)c(OC)c3)c(=O)oc2c1	79.8%	78.4%	103%	68.3%	84.4%	79.2%	48.3%	68.2%	83.3%	42.1
COc1ccc(-c2nc3ccc4[nH]ncc4c3c3c2CCCC3)cc1B(O)O	72.2%	61.2%	63.4%	51.3%	35.3%	49.8%	48.1%	63.6%	45.8%	53.7
C=C(C)[C@@H]1CC=C2c3sc(-c4ccc(C)cc4)nc3C[C@@H](C)[C@]2(C)C1	112%	101%	101%	102%	114%	103%	95.7%	109%	108%	95.3
COc1cc(N=Nc2ccc(N)cc2)c(OC)cc1N=Nc1ccccc1.[Cl][Zn][Cl]	89%	104%	78.2%	86.5%	109%	71.5%	108%	110%	102%	110
Cc1ccc(-c2cc(-c3cccnc3)[nH]c(=O)c2C#N)cc1	103%	99.2%	103%	107%	107%	97.9%	94%	101%	118%	102
N#C/C(=C\c1ccc(-c2ccccc2F)o1)c1nc(-c2ccco2)cs1	85.5%	80.9%	94.1%	89%	95.1%	85.7%	81.5%	104%	99.6%	99.1
N#Cc1c(-c2ccccn2)[nH]c(=S)[nH]c1=O	106%	103%	97%	99.9%	108%	93.6%	88.9%	92.2%	110%	98
CCN(CC)Cc1cccc(C(=O)OC)c1	96.6%	90.2%	106%	85.2%	103%	87.7%	101%	90.7%	106%	
O=C1/C(=C\c2cccnc2)SC(=S)N1CCc1ccc(O)cc1	50%	94.2%	91.5%	45.6%	18.7%	27.4%	11.9%	39.1%	79.9%	
CCCCCCCCCCCC(c1ccccc1)[N+](C)(C)C (centres undefined)	15.7%	21%	57.3%	16.9%	16.4%	-16.5% (active)	5.04% (active)	20.5%	-74.7% (active)	
CC1=NOC(=O)/C1=C\c1ccc(O)cc1	102%	108%	95.2%	99.5%	109%	101%	97.5%	101%	109%	
Nc1nc(N)c2c(n1)NC(c1ccccc1)C1CCc3ccccc3C1=N2 (centres undefined)	39.3%	53.3%	64.4%	70.2%	18.5%	72.2%	89.9%	55.1%	27.6%	
CCn1c(C)nc2cc(C(N)=O)ccc21	94.3%	89.9%	86.8%	89.3%	101%	90.7%	90.7%	96.3%	120%	
COc1cc(/C=C/C(=O)N2CCN(C(=O)c3cc(OC)c(OC)c(OC)c3)CC2)ccc1OCCCN1C(=O)c2cccc3cccc(c23)C1=O	106%	87%	100%	94.1%	82.6%	-0.534% (active)	65.4%	73.1%	116%	
C=CCn1c(C)nc2cc(Nc3nc(N4CCCC4)nc4ccccc34)ccc21	88.6%	97.7%	113%	90.6%	81.2%	81.3%	127%	75.9%	92.6%	
Cc1ccc(Nc2ccc(Nc3ccc(C)cc3)c3c2C(=O)c2cccc(O)c2C3=O)cc1	84.5%	73.1%	108%	101%	88.3%	70.4%	90.6%	111%	102%	
